# From the supplement of paper PMC13380429
# Tests used:
# [1] = system: Vero E6 infected with SARS-CoV-2; test: morphology score (similarity to uninfected cells); higher = more like uninfected cells; conditions: 24 h
# [2] = system: Vero E6 infected with SARS-CoV-2; test: SARS-CoV-2 infection rate relative to infected DMSO; higher = more infection, active = 60 or less; conditions: 24 h
smiles,measurement,setting,value
O=C(Nc1ccc(CN2CCOCC2)cc1)c1ccc(-c2cccc(Cl)c2)o1 (10 µM),morphology score,[1],0.194
same,SARS-CoV-2 infection rate,[2],110% (inactive)
O=C(O[C@H]1[C@H](OC(=O)c2cccnc2)[C@@H](OC(=O)c2cccnc2)[C@H](OC(=O)c2cccnc2)[C@@H](OC(=O)c2cccnc2)[C@H]1OC(=O)c1cccnc1)c1cccnc1 [inositol-hexanicotinate] (10 µM),morphology score,[1],0.0225
same,SARS-CoV-2 infection rate,[2],109% (inactive)
C1CCN2C[C@@H]3C[C@@H](CN4CCCC[C@@H]34)[C@H]2C1 [sparteine-sulfate] (10 µM),morphology score,[1],0.00477
same,SARS-CoV-2 infection rate,[2],112% (inactive)
CN(C)CC/C=C1/c2ccccc2COc2ccccc21 [doxepin] (10 µM),morphology score,[1],0.0537
same,SARS-CoV-2 infection rate,[2],105% (inactive)
CN1c2ccccc2C(=O)N2CCc3c([nH]c4ccccc34)C21 (stereo in doubt) [evodiamine] (10 µM),morphology score,[1],-0.093
same,SARS-CoV-2 infection rate,[2],100% (inactive)
Clc1ccccc1CNC[C@H]1CC[C@H](CNCc2ccccc2Cl)CC1 (10 µM),morphology score,[1],0.523
same,SARS-CoV-2 infection rate,[2],49% (active)
Nc1ccn([C@H]2CC[C@@H](CO)O2)c(=O)n1 [zalcitabine] (10 µM),morphology score,[1],0.0931
same,SARS-CoV-2 infection rate,[2],104% (inactive)
CSc1ccc2c(c1)[C@H](N1CCN(C)CC1)Cc1ccccc1S2 (racemic) [metitepine] (0.833333 µM),morphology score,[1],-0.0536
same,SARS-CoV-2 infection rate,[2],112% (inactive)
C#C[C@]1(O)CC[C@H]2[C@@H]3CCC4=Cc5oncc5C[C@]4(C)[C@H]3CC[C@@]21C [danazol] (10 µM),morphology score,[1],0.377
same,SARS-CoV-2 infection rate,[2],72% (inactive)
CC(CC(C(N)=O)(c1ccccc1)c1ccccc1)N(C)C (stereo not given) [aminopentamide] (10 µM),morphology score,[1],0.0885
same,SARS-CoV-2 infection rate,[2],104% (inactive)
C[C@H](Cc1ccc(O)c(O)c1)[C@@H](C)Cc1ccc(O)c(O)c1 [masoprocol] (10 µM),morphology score,[1],0.0645
same,SARS-CoV-2 infection rate,[2],90% (inactive)
CS(=O)(=O)c1ccc(Cn2c3c(c4cc(F)cc(F)c42)CCCC3CC(=O)O)cc1 (stereo not given) (10 µM),morphology score,[1],0.144
same,SARS-CoV-2 infection rate,[2],90% (inactive)
CCc1ccc(/C=C/C(=O)Nc2ccc(C(C)=O)cc2)o1 [heclin] (10 µM),morphology score,[1],0.263
same,SARS-CoV-2 infection rate,[2],77% (inactive)
CCS(=O)(=O)CCn1c([N+](=O)[O-])cnc1C [tinidazole] (10 µM),morphology score,[1],0.142
same,SARS-CoV-2 infection rate,[2],108% (inactive)
CC(=O)c1c(O)cc(C)oc1=O [dehydroacetic-acid] (10 µM),morphology score,[1],0.121
same,SARS-CoV-2 infection rate,[2],93.5% (inactive)
O=C(O)c1cc(O)c2c3nc4ccccc4oc-3cc(=O)c2n1 [pirenoxine] (10 µM),morphology score,[1],0.0951
same,SARS-CoV-2 infection rate,[2],102% (inactive)
Nc1ncnc2c1C(=O)N(c1ccc([C@H]3CC[C@H](CC(=O)O)CC3)cc1)CCO2 (10 µM),morphology score,[1],0.118
same,SARS-CoV-2 infection rate,[2],92.5% (inactive)
CCOc1ccccc1C(=O)O [2-ethoxybenzoic-acid] (10 µM),morphology score,[1],0.0437
same,SARS-CoV-2 infection rate,[2],115% (inactive)
CCN(CC)CCN[C@@H](C(=O)OCCC(C)C)c1ccccc1 [camylofine-chlorhydrate] (10 µM),morphology score,[1],0.18
same,SARS-CoV-2 infection rate,[2],98% (inactive)
C[C@H](C[C@H](N)C(=O)O)C(=O)O (10 µM),morphology score,[1],0.0497
same,SARS-CoV-2 infection rate,[2],108% (inactive)
COc1cc2ncnc(Nc3ccc(F)c(Cl)c3)c2cc1NC(=O)/C=C/CN1CCCCC1 [dacomitinib] (0.833333 µM),morphology score,[1],-0.0483
same,SARS-CoV-2 infection rate,[2],103% (inactive)
CS(=O)(=O)OCCCCOS(C)(=O)=O [busulfan] (10 µM),morphology score,[1],-0.026
same,SARS-CoV-2 infection rate,[2],102% (inactive)
Oc1ccc(/C=C/c2cc(O)cc(O)c2)cc1 [resveratrol] (10 µM),morphology score,[1],0.0102
same,SARS-CoV-2 infection rate,[2],104% (inactive)
"CCn1c(O)nnc1-c1ccc(Cl)cc1 [5-(4chlorophenyl)-4-ethyl-2,4-dihydro-3H-1,2,4-triazol-3-one] (0.833333 µM)",morphology score,[1],0.0166
same,SARS-CoV-2 infection rate,[2],110% (inactive)
Cc1cccc(-c2[nH]c(C(C)(C)C)nc2-c2ccc3nccnc3c2)n1 (10 µM),morphology score,[1],-0.0319
same,SARS-CoV-2 infection rate,[2],100% (inactive)
CN1CCC(=C2c3ccccc3C=Cc3ccccc32)CC1 [cyproheptadine] (0.833333 µM),morphology score,[1],0.0226
same,SARS-CoV-2 infection rate,[2],102% (inactive)
COc1cc2c(NC3CCN(C4CCCCC4)CC3)nc(N3CCCN(C(C)C)CC3)nc2cc1OCCCN1CCCCC1 (10 µM),morphology score,[1],0.458
same,SARS-CoV-2 infection rate,[2],52% (active)
C[C@H](Nc1cc2c(-c3ccc4c(c3)OCO4)noc2cn1)c1ccccc1 (10 µM),morphology score,[1],0.191
same,SARS-CoV-2 infection rate,[2],84.5% (inactive)
O=C(Nc1ccccc1)N1CCC(Cc2cnc3ccccc3c2)CC1 (10 µM),morphology score,[1],-0.147
same,SARS-CoV-2 infection rate,[2],104% (inactive)
C[C@H](NC(=O)C(C)(C)Oc1ccc(C(F)(F)F)cn1)[C@@H](Cc1ccc(Cl)cc1)c1cccc(C#N)c1 [taranabant] (10 µM),morphology score,[1],0.1
same,SARS-CoV-2 infection rate,[2],101% (inactive)
CC(=O)[O-].CC(=O)[O-].N.NC1CCCCC1.[Cl-].[Cl-].[Pt+4] [satraplatin] (0.833333 µM),morphology score,[1],0.00101
same,SARS-CoV-2 infection rate,[2],104% (inactive)
CCOC(=O)[C@@H](N)Cc1ccc(-c2cc(O[C@H](c3ccc(Cl)cc3-n3ccc(C)n3)C(F)(F)F)nc(N)n2)cc1 [telotristat-ethyl] (10 µM),morphology score,[1],0.343
same,SARS-CoV-2 infection rate,[2],95.5% (inactive)
COC(=O)Nc1nc2cc(C(=O)c3ccc(F)cc3)ccc2[nH]1 [flubendazole] (10 µM),morphology score,[1],0.13
same,SARS-CoV-2 infection rate,[2],98% (inactive)
C[C@H]1[C@@H](O)O[C@@H]2O[C@@]3(C)CC[C@H]4[C@H](C)CC[C@@H]1[C@@]24OO3 (10 µM),morphology score,[1],0.225
same,SARS-CoV-2 infection rate,[2],84% (inactive)
Nc1ncnc2c1ncn2C1CCCO1 (stereo not given) (10 µM),morphology score,[1],0.029
same,SARS-CoV-2 infection rate,[2],103% (inactive)
CNCc1ccc(-c2cc(-c3nc(-c4ccc(S(=O)(=O)C(C)C)cc4)cnc3N)on2)cc1 (0.833333 µM),morphology score,[1],0.565
same,SARS-CoV-2 infection rate,[2],52% (active)
Nc1nc(/C(=C/CC(=O)O)C(=O)N[C@@H]2C(=O)N3C(C(=O)O)=CCS[C@H]23)cs1 [ceftibuten] (10 µM),morphology score,[1],0.161
same,SARS-CoV-2 infection rate,[2],103% (inactive)
CCC(CC)O[C@@H]1C=C(C(=O)O)C[C@H](N)[C@H]1NC(C)=O [oseltamivir-carboxylate] (10 µM),morphology score,[1],-0.0548
same,SARS-CoV-2 infection rate,[2],102% (inactive)
C=CCN1CCCC1CNC(=O)c1cc2nn[nH]c2cc1OC (stereo not given) [alizapride] (10 µM),morphology score,[1],-0.124
same,SARS-CoV-2 infection rate,[2],121% (inactive)
CC(C(=O)O)c1ccc(N2Cc3ccccc3C2=O)cc1 (stereo not given) [indoprofen] (10 µM),morphology score,[1],-0.106
same,SARS-CoV-2 infection rate,[2],110% (inactive)
COc1cc2ncn(-c3cc(OCc4ccccc4C(F)(F)F)c(C(N)=O)s3)c2cc1OC (10 µM),morphology score,[1],-0.0651
same,SARS-CoV-2 infection rate,[2],106% (inactive)
O=C(C(c1ccccc1)c1ccccc1)N1CCN(CC(O)COc2cccc3ncccc23)CC1 (stereo not given) [dofequidar] (10 µM),morphology score,[1],0.14
same,SARS-CoV-2 infection rate,[2],89.5% (inactive)
CN1C(=O)CC[C@H]1c1cccnc1 [cotinine] (10 µM),morphology score,[1],0.0591
same,SARS-CoV-2 infection rate,[2],108% (inactive)
CC/C=C(\C(=O)N[C@@H]1C(=O)N2C(C(=O)OCOC(=O)C(C)(C)C)=C(COC(N)=O)CS[C@H]12)c1csc(N)n1 [cefcapene-pivoxil] (10 µM),morphology score,[1],-0.175
same,SARS-CoV-2 infection rate,[2],114% (inactive)
C[C@@H]1C[C@@H]([C@H](O)CC2CC(=O)NC(=O)C2)C(=O)[C@@H](C)C1 [cycloheximide] (10 µM),morphology score,[1],0.392
same,SARS-CoV-2 infection rate,[2],69% (inactive)
CCCN(CCC)C(=O)C(CCC(=O)OCCCN1CCN(CCOC(=O)Cc2c(C)n(C(=O)c3ccc(Cl)cc3)c3ccc(OC)cc23)CC1)NC(=O)c1ccccc1 (stereo not given) [proglumetacin] (10 µM),morphology score,[1],0.0923
same,SARS-CoV-2 infection rate,[2],99.5% (inactive)
CC(NC(C)(C)C)C(=O)c1cccc(Cl)c1 (stereo not given) [bupropion] (10 µM),morphology score,[1],0.00981
same,SARS-CoV-2 infection rate,[2],96.5% (inactive)
CN(C)c1nc(N(C)C)nc(N(C)C)n1 [altretamine] (10 µM),morphology score,[1],-0.171
same,SARS-CoV-2 infection rate,[2],114% (inactive)
CN(C(=O)Cc1ccc(Cl)c(Cl)c1)[C@H](CN1CCCC1)c1ccccc1 (10 µM),morphology score,[1],0.793
same,SARS-CoV-2 infection rate,[2],21.5% (active)
Cc1cc(Oc2ccc3nc(COc4ccc(CC5SC(=O)NC5=O)cc4)n(C)c3c2)cc(C)c1N (stereo not given) [efatutazone] (10 µM),morphology score,[1],0.36
same,SARS-CoV-2 infection rate,[2],93.5% (inactive)
Cc1cc(C)c(Nc2ccnc(Nc3ccc(C#N)cc3)n2)c(C)c1 [dapivirine] (0.833333 µM),morphology score,[1],0.07
same,SARS-CoV-2 infection rate,[2],114% (inactive)
O=C(O)[C@@H]1C[C@@H](C2CCCCC2)CN1C(=O)CP(=O)(O)CCCCc1ccccc1 [fosinoprilat] (10 µM),morphology score,[1],0.0775
same,SARS-CoV-2 infection rate,[2],100% (inactive)
CCCCCCCCCCC(=O)O[C@H]1CC[C@H]2[C@@H]3CCC4=CC(=O)CC[C@]4(C)[C@H]3CC[C@]12C [Testosterone (undecanoate)] (10 µM),morphology score,[1],0.107
same,SARS-CoV-2 infection rate,[2],98.5% (inactive)
c1cc(-c2cnn3cc(-c4ccc(OCCN5CCCCC5)cc4)cnc23)ccn1 [dorsomorphin] (0.833333 µM),morphology score,[1],0.321
same,SARS-CoV-2 infection rate,[2],96.5% (inactive)
COc1ccc2[nH]c([S+]([O-])Cc3ncc(C)c(OC)c3C)nc2c1 (stereo not given) [omeprazole-magnesium] (10 µM),morphology score,[1],-0.138
same,SARS-CoV-2 infection rate,[2],116% (inactive)
CC(=O)O[C@]1(C(C)=O)CC[C@H]2[C@@H]3C=C(C)C4=CC(=O)CC[C@@H]4[C@H]3CC[C@@]21C [nomegestrol-acetate] (10 µM),morphology score,[1],0.147
same,SARS-CoV-2 infection rate,[2],95% (inactive)
COc1ccc(C(=O)NCc2ccc(OCCN(C)C)cc2)cc1OC [itopride] (10 µM),morphology score,[1],0.19
same,SARS-CoV-2 infection rate,[2],90.5% (inactive)
O=C(NCCO)c1cc(C(=O)NCCO)cc(C(=O)NCCO)c1 (10 µM),morphology score,[1],0.0411
same,SARS-CoV-2 infection rate,[2],102% (inactive)
Cc1nnc(NS(=O)(=O)c2ccc(N)cc2)s1 [sulfamethizole] (10 µM),morphology score,[1],0.0585
same,SARS-CoV-2 infection rate,[2],108% (inactive)
CCN(CC)CCOc1ccccc1C(=O)CCc1ccccc1 [etafenone] (10 µM),morphology score,[1],0.151
same,SARS-CoV-2 infection rate,[2],97.5% (inactive)
